Screens as filed in PubChem BioAssay.
Pf growth 96h – P. falciparum growth inhibition at 96 hour, primary screen for plastid delayed-death inhibitors; P. falciparum luciferase reporter growth, 96 h; Potency, µM (top dose mostly 28.7 µM), actives largely listed as inhibitors; 320,000 tested, 6.9% active; AID 504834
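Erythrocytes infected with luciferase-expressing P. falciparum were dispensed at 2% hematocrit and 0.05% parasitemia (final), then incubated with compounds 96 hours at 37 C in 5% CO2. Luminescence after detection reagent addition reported growth.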
HCV inh – blocks hepatitis C virus. Huh7.5.1 HCVcc-Cre infection, luciferase reporter, 44 h. Potency, µM (highest dose often 41.8 µM), usual class: inhibitors. 340,000 tested, 3.4% active
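Infectious HCV cell culture screen: compound-treated cells (1,000/well, pre-plated 4 h) are infected with HCVcc-Cre at roughly 0.5 moi and grown 44 h. Infection is quantified by luciferase signal after 15 min substrate incubation at room temperature.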
Pf growth 48h – inhibits P. falciparum growth in the first generation, 48 h. P. falciparum luciferase growth in erythrocytes, 48 h. Potency, µM (doses to about 28.7 µM), usual class: inhibitors. 310,000 tested, 5.9% active
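Erythrocytes infected with P. falciparum carrying an integrated firefly luciferase reporter (2% hematocrit, 0.1% parasitemia final) were exposed to compounds in RPMI 1640 with 0.5% Albumax at 37 C, 5% CO2. Growth inhibition was scored as reduced luminescence.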
HCMV antiviral – inhibitors of human cytomegalovirus | HFF cells, HCMV-luciferase reporter, 72 h; hits give low values | activity change, negative = inhibition, % at 57.5 µM | 410,000 tested, 4.5% active; in the data active = activity change below about -60%; inconclusive = no clear call, values can overlap the other calls; inactive = above about -39%
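Human foreskin fibroblasts infected with luciferase-reporter HCMV at MOI 1 PFU/cell, compounds at two doses. Luciferase measured 72 h post infection; normalized to buffer-only basal and Salinomycin (10uM) controls.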
Large screens that a line does not name were inactive. This is a sample that favours compounds with a hit; in the whole collection about 13% have one here. Unless noted, calls come from the whole dose curve; as a rule, active = well fitted inhibition curve with a large enough effect; inconclusive = small, poorly fitted or top-dose-only effect, or another doubt; inactive = no such curve, though single readings can be large or run the other way.

Cc1ccc(NC(=O)c2ccc3c(O)c(S(=O)(=O)c4ccc(Cl)cc4)c(=O)[nH]c3c2)cc1	none (no result: Pf growth 96h, HCV inh, Pf growth 48h)
Cc1occc1C(=O)N(C)CC1CCCN(CCc2ccc(Cl)cc2)C1 (centres undefined)	none (no result: Pf growth 96h, HCV inh, Pf growth 48h)
CCC(C)(C)NC(=O)CN(C(=O)CCC(=O)Nc1nccs1)c1cccc(C)c1C	Pf growth 48h 13µM
CCCC(=O)Nc1ccc(Sc2ccc([N+](=O)[O-])cc2)cc1	Pf growth 96h 15µM, HCV inh inconclusive, Pf growth 48h 12µM, HCMV antiviral -75
Nc1ncnc(NCc2ccc(F)cc2)c1[N+](=O)[O-]	HCMV antiviral -71.9
CCN(CC)c1ccc(-c2nc(-c3ccccc3C)no2)cc1[N+](=O)[O-]	none (no result: Pf growth 96h, HCV inh, Pf growth 48h)
O=C(c1ccc([N+](=O)[O-])o1)N1CCc2ccccc2C1	Pf growth 96h 5.22µM, HCV inh inconclusive, Pf growth 48h inconclusive
COc1ccc(S(=O)(=O)N(CC(=O)Nc2ccc(S(=O)(=O)N3CCOCC3)cc2)Cc2ccc(F)cc2)cc1	Pf growth 96h inconclusive, HCV inh inconclusive, Pf growth 48h 14.7µM
C=CCc1cccc2cc(-c3nc4ccc(C(=O)O)cc4[nH]3)c(=O)oc12	none (no result: Pf growth 96h, HCV inh, Pf growth 48h)
Cc1cc(C)c(S(=O)(=O)NCc2ccncc2)c(C)c1	HCV inh inconclusive, HCMV antiviral -84 (no result: Pf growth 48h)
CCCCCCn1c(CN2CCN(C(=O)c3ccco3)CC2)nc2c1c(=O)n(C)c(=O)n2C	Pf growth 96h inconclusive, Pf growth 48h inconclusive
CCCN(CCC)C(=O)CSc1nc2ccccc2c(=O)n1C1CCCC1	HCV inh 11µM, Pf growth 48h inconclusive, HCMV antiviral inconclusive
Oc1c(C(c2ccccn2)N2CCCCC2)cc(Cl)c2cccnc12 (centres undefined)	Pf growth 96h inconclusive, HCV inh 10µM, Pf growth 48h inconclusive
COc1ccc(C2CC(=O)N(CC(=O)Nc3ccc(C)c(Cl)c3)c3ccccc3S2)cc1OC (centres undefined)	none (no result: Pf growth 96h, HCV inh, Pf growth 48h)
COc1cccc(NC(=O)C(=O)NCC(c2ccc3c(c2)OCO3)N2CCOCC2)c1 (centres undefined)	none (no result: Pf growth 96h, HCV inh, Pf growth 48h)
O=C(CCc1nnc2n(Cc3ccccc3)c(=O)c3ccccc3n12)NCCN1CCOCC1	Pf growth 96h inconclusive
COc1cccc(NC(=O)COc2cc(O)c3c(c2)OC(C)(C)CC3=O)c1	none
COc1ccc(Br)cc1CNC(=O)c1cc2ccccn2n1	none (no result: Pf growth 96h, HCV inh, Pf growth 48h)
COc1ccccc1OCCn1c(C(C)Oc2ccccc2)nc2ccccc21 (centres undefined)	none (no result: Pf growth 96h, HCV inh, Pf growth 48h)
CCOC(=O)C1CCCN(C(=O)CCCn2nc(C)n3c(cc4sccc43)c2=O)C1 (centres undefined)	Pf growth 96h 2.94µM (no result: Pf growth 48h)
Cc1cc(C)c(OCC(=O)N/N=C/c2ccc3c(c2)OCO3)c(C)c1	Pf growth 96h 12µM
Cc1ccc(OCc2nnc(NC(=O)c3ccco3)s2)c(C)c1	Pf growth 96h 1.85µM, HCMV antiviral -105.2
Cc1cc(NC(=O)CSc2nnc(-c3cccc(Cl)c3)o2)no1	Pf growth 96h 2.9µM, Pf growth 48h inconclusive, HCMV antiviral inconclusive (no result: HCV inh)
COc1cccc(-c2nnc(SCC(=O)Nc3cc(C)on3)o2)c1	none (no result: Pf growth 96h)
CNC(=O)c1c(NC(=O)c2cccc(N3C(=O)CCC3=O)c2)sc2c1CCC2	none
C=C1CC2C(CCC3(C)C2CCC3(O)C(C)=O)C2(C)CCC(=O)C=C12 (centres undefined)	Pf growth 48h inconclusive, HCMV antiviral -79.0
O=C(COc1cccc(Br)c1)N/N=C/c1ccc2c(c1)OCCO2	none (no result: Pf growth 96h, HCV inh, Pf growth 48h)
O=C(c1ccc(-n2cncn2)c([N+](=O)[O-])c1)N1CCN(S(=O)(=O)c2ccc(Cl)cc2)CC1	Pf growth 96h 4.7µM, Pf growth 48h inconclusive
CCOC(=O)c1c(NC(=O)c2nn(CC)cc2Br)c(C#N)cn1-c1ccccc1	HCV inh inconclusive, Pf growth 48h 9.3µM
COc1ccc(C(=O)Nc2ccccc2C(=O)OCc2cc(=O)n3nc(C4CC4)sc3n2)cc1	none (no result: Pf growth 96h, HCV inh, Pf growth 48h)
C=CCn1c(SCC(=O)c2ccc(CNC(C)=O)o2)nc2ccccc2c1=O	Pf growth 96h 15µM (no result: Pf growth 48h)
COc1ccc(S(=O)(=O)NC2CC2)cc1Cl	Pf growth 96h 2.3µM
CC1(C)CC(=O)C=C(c2ccccc2-c2cccc(C(N)=O)c2)C1=O	none (no result: Pf growth 96h, HCV inh, Pf growth 48h)
c1ccc(N2CCN(c3ncnc4sc5c(c34)CCC5)CC2)cc1	HCV inh 10µM, Pf growth 48h inconclusive, HCMV antiviral -75.9
